Laboratory results from PubChem BioAssay AID1159580 (chemical genetic matrix, 2015).
Screen size: about 5,500 compounds; about 2,000 (36%) were called active. Not shown: some 18% with an inconclusive outcome. Cut-off read from the data, not from the text of the source: active = normalized growth mostly below about 0.91 (no sharp cut-off); inconclusive = no clear call, values can overlap the other calls; inactive = mostly above about 0.92. The list shows a part of the results.

Experiment: chemical genetic growth profiling, strain panel (AID 1159580);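 note: tested at 20 µM; growth read once vehicle control cultures reached saturation at 30 °C; 1 = growth at the plate median or of vehicle wells; lower values mean less growth of the strain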
Settings: growth OD

Measured: normalized growth

C[C@@H]1O[C@@H](O[C@H]2[C@@H](Oc3cc(O)c4c(c3)O[C@H](c3ccc(O)cc3)CC4=O)O[C@H](CO)[C@@H](O)[C@@H]2O)[C@H](O)[C@H](O)[C@H]1O
inactive: S. cerevisiae deletion strains, locus YJR075W, strain HOC1, hits give low values 0.996 | S. cerevisiae deletion strains, locus YKL009W, strain mrt4, hits give low values 0.997 | S. cerevisiae deletion strains, locus YKL068W, hits give low values 1 | S. cerevisiae deletion strains, locus YKL085W, strain MDH1 (second series), hits give low values 0.996 | S. cerevisiae deletion strains, locus YKL085W, strain MDH1, hits give low values 0.996 | S. cerevisiae deletion strains, locus YKL160W, strain elf1, hits give low values 0.971 | S. cerevisiae deletion strains, locus YKL190W, strain CNB1, hits give low values 1 | S. cerevisiae deletion strains, locus YKR001C, strain vps1, hits give low values 1.01 | S. cerevisiae deletion strains, locus YKR026C, strain gcn3, hits give low values 0.996 | S. cerevisiae deletion strains, locus YKR091W, strain srl3, hits give low values 0.969 | S. cerevisiae deletion strains, locus YLL001W, strain dnm1, hits give low values 0.952 | S. cerevisiae deletion strains, locus YLL026W, hits give low values 0.974 | S. cerevisiae deletion strains, locus YLL041C, strain sdh2, hits give low values 0.983 | S. cerevisiae deletion strains, locus YLR027C, strain aat2, hits give low values 0.967 | S. cerevisiae deletion strains, locus YLR039C, strain RIC1, hits give low values 0.97 | S. cerevisiae deletion strains, locus YLR058C, strain SHM2, hits give low values 0.977 | S. cerevisiae deletion strains, locus YLR102C, strain apc9, hits give low values 1 | S. cerevisiae deletion strains, locus YLR113W, strain HOG1, hits give low values 0.969 | S. cerevisiae deletion strains, locus YLR221C, strain rsa3, hits give low values 0.957 | S. cerevisiae deletion strains, locus YLR258W, strain gsy2, hits give low values 0.981 | S. cerevisiae deletion strains, locus YLR262C, strain YPT6 (second series), hits give low values 0.979 | S. cerevisiae deletion strains, locus YLR262C, strain YPT6, hits give low values 0.969 | S. cerevisiae deletion strains, locus YLR268W, strain sec22, hits give low values 1.01 | S. cerevisiae deletion strains, locus YLR320W, strain mms22, hits give low values 0.969 | S. cerevisiae deletion strains, locus YLR330W, strain CHS5, hits give low values 0.99 | S. cerevisiae deletion strains, locus YLR342W, strain FKS1 (second series), hits give low values 1.03 | S. cerevisiae deletion strains, locus YLR342W, strain FKS1, hits give low values 0.98 | S. cerevisiae deletion strains, locus YLR357W, strain rsc2, hits give low values 0.956 | S. cerevisiae deletion strains, locus YLR370C, strain arc18, hits give low values 0.981 | S. cerevisiae deletion strains, locus YLR371W, strain rom2, hits give low values 0.997 | S. cerevisiae deletion strains, locus YLR384C, strain iki3, hits give low values 0.963 | S. cerevisiae deletion strains, locus YLR418C, strain cdc73, hits give low values 1.03 | S. cerevisiae deletion strains, locus YML016C, strain PPZ1, hits give low values 0.984 | S. cerevisiae deletion strains, locus YML032C, strain rad52, hits give low values 0.996 | S. cerevisiae deletion strains, locus YML120C, strain ndi1, hits give low values 0.953 | S. cerevisiae deletion strains, locus YML124C, strain tub3, hits give low values 0.993 | S. cerevisiae deletion strains, locus YMR058W, strain fet3, hits give low values 0.972 | S. cerevisiae deletion strains, locus YMR078C, strain ctf18, hits give low values 0.993 | S. cerevisiae deletion strains, locus YMR125W, strain sto1, hits give low values 0.941 | S. cerevisiae deletion strains, locus YMR129W, hits give low values 0.974 | S. cerevisiae deletion strains, locus YMR205C, strain PFK2, hits give low values 0.962 | S. cerevisiae deletion strains, locus YMR223W, strain ubp8, hits give low values 0.991 | S. cerevisiae deletion strains, locus YMR231W, strain pep5, hits give low values 0.983 | S. cerevisiae deletion strains, locus YMR263W, strain SAP30, hits give low values 0.987 | S. cerevisiae deletion strains, locus YMR307W, strain GAS1, hits give low values 1.04 | S. cerevisiae deletion strains, locus YNL067W, strain RPL9B, hits give low values 1 | S. cerevisiae deletion strains, locus YNL071W, strain lat1, hits give low values 0.979 | S. cerevisiae deletion strains, locus YNL128W, strain TEP1, hits give low values 0.975 | S. cerevisiae deletion strains, locus YNL153C, strain GIM3, hits give low values 0.981 | S. cerevisiae deletion strains, locus YNL183C, strain NPR1, hits give low values 0.92 | S. cerevisiae deletion strains, locus YNL209W, strain ssb2, hits give low values 0.971 | S. cerevisiae deletion strains, locus YNL233W, strain BNI4, hits give low values 0.991 | S. cerevisiae deletion strains, locus YNL248C, strain rpa49, hits give low values 0.977 | S. cerevisiae deletion strains, locus YNL250W, strain rad50, hits give low values 0.982 | S. cerevisiae deletion strains, locus YNL271C, strain bni1, hits give low values 0.999 | S. cerevisiae deletion strains, locus YNL298W, strain CLA4, hits give low values 1 | S. cerevisiae deletion strains, locus YNL307C, strain MCK1, hits give low values 1 | S. cerevisiae deletion strains, locus YNL322C, strain KRE1 (second series), hits give low values 0.951 | S. cerevisiae deletion strains, locus YNL322C, strain KRE1, hits give low values 0.987 | S. cerevisiae deletion strains, locus YNR049C, strain mso1, hits give low values 0.961 | S. cerevisiae deletion strains, locus YNR052C, strain pop2, hits give low values 0.998 | S. cerevisiae deletion strains, locus YOL006C, strain TOP1, hits give low values 0.962 | S. cerevisiae deletion strains, locus YOL012C, strain htz1 1.14 | S. cerevisiae deletion strains, locus YOL147C, strain pex11, hits give low values 1 | S. cerevisiae deletion strains, locus YOR001W, strain rrp6, hits give low values 0.998 | S. cerevisiae deletion strains, locus YOR061W, strain CKA2, hits give low values 0.967 | S. cerevisiae deletion strains, locus YOR069W, strain VPS5, hits give low values 0.99 | S. cerevisiae deletion strains, locus YOR070C, strain gyp1, hits give low values 0.981 | S. cerevisiae deletion strains, locus YOR080W, strain dia2, hits give low values 0.967 | S. cerevisiae deletion strains, locus YOR083W, strain WHI5, hits give low values 0.947 | S. cerevisiae deletion strains, locus YOR106W, strain vam3, hits give low values 0.954 | S. cerevisiae deletion strains, locus YOR136W, strain idh2, hits give low values 0.999 | S. cerevisiae deletion strains, locus YOR144C, strain elg1, hits give low values 1 | S. cerevisiae deletion strains, locus YOR184W, strain ser1, hits give low values 0.991 | S. cerevisiae deletion strains, locus YOR231W, strain MKK1, hits give low values 0.98 | S. cerevisiae deletion strains, locus YOR265W, strain rbl2, hits give low values 0.983 | S. cerevisiae deletion strains, locus YOR270C, strain vph1, hits give low values 0.915 | S. cerevisiae deletion strains, locus YOR290C, strain snf2, hits give low values 0.919 | S. cerevisiae deletion strains, locus YOR316C, strain cot1, hits give low values 0.992 | S. cerevisiae deletion strains, locus YPL051W, strain arl3, hits give low values 0.987 | S. cerevisiae deletion strains, locus YPL055C, strain LGE1, hits give low values 0.973 | S. cerevisiae deletion strains, locus YPL078C, strain atp4, hits give low values 0.968 | S. cerevisiae deletion strains, locus YPL106C, strain sse1, hits give low values 0.942 | S. cerevisiae deletion strains, locus YPL240C, strain hsp82, hits give low values 0.973 | S. cerevisiae deletion strains, locus YPL241C, strain CIN2, hits give low values 0.991 | S. cerevisiae deletion strains, locus YPL256C, strain CLN2, hits give low values 0.998 | S. cerevisiae deletion strains, locus YPR119W, strain clb2, hits give low values 1 | S. cerevisiae deletion strains, locus YPR141C, strain kar3, hits give low values 0.992 | S. cerevisiae deletion strains, locus YPR163C, strain tif3, hits give low values 1 | S. cerevisiae deletion strains, locus YPR167C, strain met16, hits give low values 0.998 | S. cerevisiae deletion strains, strain wtn01, hits give low values 0.997 | S. cerevisiae strains, strain wild type, hits give low values 0.98
